Gal4-VP16 FLuc: Gal4-VP16 reporter inhibition counter-screen; Drosophila S2 Gal4-VP16 UAS-luciferase, luminescence, 20 h; AID 2546; Potency, µM (top dose mostly 53.6 µM), for the others: at the highest dose activity, negative = inhibition, hits mostly inhibitors; 310,000 compounds, 3.5% hits;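 further: Gal4-VP16 expression switched on by copper sulfate through the metallothionein promoter; on the % scale 0 is the no-effect control and ±100 the full control effect; nearly all actives have a fitted effect of over 50% in size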
Sfp PPTase inh: blocks B. subtilis Sfp PPTase activity; Q9F4F7; Biochemical Sfp PPTase activity, qHTS; Potency, µM, for the others: largest response in the series, negative = inhibition, hits mostly inhibitors; 310,000 compounds, 3.5% hits; AID 1490;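 further: the enzyme is Sfp with the accession as filed and its product quenches rhodamine fluorescence; 0% = enzyme reaction without inhibitor and -100% = no enzyme wells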
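After 15 min at room temperature with compound, 15 nM Sfp received 5 uM rhodamine-CoA plus 12.5 uM BHQ-2-ybbR (50 mM Hepes pH 7.6, 10 mM MgCl2). Rate came from the fluorescence difference over 30 min, ex 525/em 598 nm.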
RORgamma inh: ROR gamma (mouse) transcription inhibition | P51450 | Drosophila S2 Gal4-RORgamma UAS-luciferase reporter, 20 h | Potency, µM (highest dose often 53.6 µM), for the others: at the highest dose activity change, negative = inhibition, hits mostly inhibitors | 310,000 compounds, 5.4% hits | AID 2551; further: on the % scale 0 is the no-effect control and ±100 the full control effect; nearly all actives have a fitted effect of over 60% in size
Target sequence (P51450 whole entry, looked up, the tested form may be a part): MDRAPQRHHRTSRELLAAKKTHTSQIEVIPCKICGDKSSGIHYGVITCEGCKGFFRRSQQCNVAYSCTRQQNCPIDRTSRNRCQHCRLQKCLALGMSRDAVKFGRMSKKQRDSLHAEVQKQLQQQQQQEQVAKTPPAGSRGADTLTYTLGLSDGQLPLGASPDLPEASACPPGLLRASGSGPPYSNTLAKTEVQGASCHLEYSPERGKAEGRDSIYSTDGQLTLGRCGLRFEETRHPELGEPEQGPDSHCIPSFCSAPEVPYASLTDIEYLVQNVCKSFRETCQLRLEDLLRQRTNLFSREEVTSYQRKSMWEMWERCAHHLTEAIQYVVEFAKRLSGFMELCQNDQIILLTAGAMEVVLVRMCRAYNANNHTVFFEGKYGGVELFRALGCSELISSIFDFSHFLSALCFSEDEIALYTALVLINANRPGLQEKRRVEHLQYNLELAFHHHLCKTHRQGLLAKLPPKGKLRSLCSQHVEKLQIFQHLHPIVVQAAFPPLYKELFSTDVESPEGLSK
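ROR gamma transcriptional activity was tracked as Gal4-UAS luciferase output in stably transfected Drosophila Schneider cells, with compound added 1 hr before 700 uM copper sulfate induction and a 20 hr ambient-temperature incubation.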
ClpP mod: qHTS Assay for Activators of ClpP | 340,000 compounds, 1.9% hits | Potency, µM (doses to about 57.5 µM), for the others: at the top dose activity change, negative = active | purified B. subtilis ClpP, FRET peptide cleavage, 20 min | ATP-dependent Clp protease proteolytic subunit (Bacillus subtilis (strain 168)), P80244; active means well fitted falling curve with a large enough effect; inconclusive means small, poorly fitted or top-dose-only effect; inactive means no such curve, though single readings can be large or run the other way; further: the source files actives as falling curves though it sought activators and does not explain the sign; nearly all actives have a fitted effect of over 65% in size
Target sequence (P80244 whole entry, looked up): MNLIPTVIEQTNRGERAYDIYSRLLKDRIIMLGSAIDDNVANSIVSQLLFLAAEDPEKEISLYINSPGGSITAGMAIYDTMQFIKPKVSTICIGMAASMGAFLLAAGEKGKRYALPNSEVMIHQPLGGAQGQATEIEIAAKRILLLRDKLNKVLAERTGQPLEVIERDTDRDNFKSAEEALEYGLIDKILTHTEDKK
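ClpP 10 microg/mL final, pH 8 Tris/KCl buffer with BSA, glycerol, Tween-20; compound pinned in; FRET-FV substrate; RT 20 min; Ex320/Em430; ΔFRET vs ADEP 5.8 microM, DMSO, no enzyme.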
PINK1 modulator: PINK1 expression modulation. Potency, µM (series often up to 76.6 µM), inactives show at the top dose activation (PINK1 increase), actives largely listed as activators. PINK1 immunofluorescence, high-content cytometry, 24 h. 410,000 compounds, 0.2% hits; active means well fitted activation curve with a large enough effect; inconclusive means small, poorly fitted or top-dose-only effect; cell line not stated here; further: % of control where 0% means no effect; nearly all actives have a fitted effect of over 65% in size
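A stable cell line was treated with compounds at 5 concentrations for 24 hours, with CCCP as control. PINK1 levels and mitochondrial localization were measured by immunofluorescence with mitochondrial, cell and nuclear markers after fixation, read by laser-scanning cytometry.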
Epigenetic reg: epigenetic control regulation, reporter derepression | murine LDR cells, GFP reporter derepression, 30 h | Potency, µM (titrated, usually from 53.9 µM), for inactives: at the top dose GFP activation, usual class: activators | 280,000 compounds, 0.2% hits; further: % of control where 0% means no effect; nearly all actives have a fitted effect of over 60% in size
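In this reporter-derepression format, murine cells bearing a silenced integrated CMV-GFP locus incubate with test compound (30 h, 37 C), then are washed and imaged; fluorescent objects of 20–120 um count as induced cells.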
* hit, by the source's call; u = inconclusive; x = not tested or not shown; [ ] = remark or other dose. Rows were chosen to be rich in hits. Some 8.1% of all compounds tested hit in one or more screens of this group. Unless noted, the call rests on the fitted dose curve; in most records, active means well fitted curve in the direction sought with a large enough effect; inconclusive means small, poorly fitted or top-dose-only effect, or another doubt; inactive means no such curve, though single readings can be large; an effect the other way counts as inactive or inconclusive. Potency means the concentration at half of the fitted maximal effect.

SMILES	Gal4-VP16 FLuc	Sfp PPTase inh	RORgamma inh	ClpP mod	PINK1 modulator	Epigenetic reg
CS(=O)(=O)c1ccc(S(=O)CC(=O)OCc2ccccc2)c([N+](=O)[O-])c1 (stereo not drawn)	4.5µM*	-27%	4.5µM*	x	3%	0%
O=C(O)c1ccc(CSc2nc(-c3ccccc3)cc(C(F)(F)F)n2)cc1	-2%	-4%	-11%	1%	-1%	-2%
COc1ccc(Br)cc1CNc1ccc2[nH]c(=O)[nH]c2c1	-13%	-9%	3%	x	0%	-1%
Cn1c(SCc2ccccc2Cl)nc2ccccc21	-8%	-12%	u	0%	2%	-8%
CCOc1ccc2nc(NC(=O)CCn3cccc3)sc2c1	u	-19%	5µM*	-8%	0%	4%
Cc1cc(N/N=C/c2cccc([N+](=O)[O-])c2)nc(-n2nc(C)cc2C)n1	1µM*	20%	0.11µM*	x	11%	0%
Oc1ccccc1/C=N/Nc1ncc(Br)cn1	u	17%	-33%[10 µM]	0%	10%	-1%
COc1ccc(CNC(=O)c2cc3c(=O)n(C)c4ccccc4c3n2C)cc1	x	x	x	-10%	2%	-1%
CCCNC(=O)c1c(N)n(-c2cccc(OC)c2)c2nc3ccccc3nc12	-20%	0%	42%	20µM*	-4%	2%
CCCc1[nH]n(-c2ccc([N+](=O)[O-])cc2)c(=O)c1C=NCCCn1ccnc1	-4%	-27%	-18%	x	-1%	-5%
CCc1nnc(NC(=O)c2cc(=O)c3cc(C)ccc3o2)s1	x	x	x	0%	3%	3%
CCCn1c(=O)c(Cc2ccccc2)c(O)c2ccccc21	1%	-29%	5%	28µM*	-1%	-2%
CC(=O)c1ccc(NC(=O)CC2Nc3cccc4cccc(c34)NC2=O)cc1 (stereo not drawn)	-4%	50µM*	8%	-1%	3%	-4%
COc1ccc(/C=C/C(=O)c2c(C)nc3ccccn23)cc1	12%	5%	-8%	0%	u	3%
COC(=O)C1=NN(C(=O)c2ccccc2)C(O)(c2ccc([N+](=O)[O-])cc2)C1 (stereo not drawn)	7.1µM*	16%	5µM*	0%	2%	x
CCCC(=O)N1CCN(c2ccc(NC(=O)c3ccco3)cc2)CC1	-2%	13%	14%	-1%	-2%	1%
Cc1cccc(-n2c(=O)[nH]c3c(C(N)=O)nc(C(C)C)nc32)c1	2%	-6%	36%	22µM*	0%[38.3 µM]	-1%
CSCCC(/C(O)=C(\C#N)c1nc2ccccc2[nH]1)N1C(=O)c2ccccc2C1=O (stereo not drawn)	18µM*	25%	11µM*	-4%	1%	0%
Cc1cc(C(=O)CSc2nnnn2-c2ccccc2)c(C)n1-c1ccc2c(c1)OCO2	11µM*	-15%	-35%	1%	0%	-2%
CCN1C(=O)c2cccc3c(NC(=O)c4ccccc4)ccc1c23	u	1%	u	2%	4%	-1%
O=C(NCc1ccc2c(c1)OCO2)c1ccccc1	21%	6%	u	x	-1%	3%
Cc1cc(C)c2oc(-c3ccc(NC(=O)c4cc(Br)ccc4Cl)cc3)nc2c1	x	x	x	20µM*	2%	0%
Cc1ccc(N2CC(NC(=O)C3CCCC3)CC2=O)cc1C (stereo not drawn)	x	x	x	1%	1%	2%
O=c1/c(=C/c2ccccn2)sc2nc3ccccc3n12	u	-4%	u	3%	15%	-1%
CC(CC1C(C#N)=C(N)SC(N)=C1C#N)c1ccccc1 (stereo not drawn)	u	7.9µM*	u	-4%	u	1%
SMILES	Gal4-VP16 FLuc	Sfp PPTase inh	RORgamma inh	ClpP mod	PINK1 modulator	Epigenetic reg
C/C(=N\NC(=O)CN1CCCCC1)c1ccccc1O	16µM*	11%	3.5µM*	x	1%	x
CCCCOC(=O)c1ccc(NC(C)=O)cc1	14%	13%	2%	1%	1%	-1%
COc1ccc(Nc2nc(-c3ccc4c(c3)NC(=O)CO4)cs2)cc1	7%	-12%	43%	x	8%	0%
Cc1cc(N2CCCC2)ccc1NC(=O)COc1ccccc1	x	x	x	x	5%	x
CC(C)(C)OC(=O)N1CCC(c2c(C(=O)NC3CCN(Cc4ccccc4)CC3)cnn2-c2cccc(F)c2)CC1	x	x	x	1%	0%	4%
CCOc1ccc(-c2nc(CSCC(=O)N3CCN(c4cccc(OC)c4)CC3)c(C)o2)cc1	11µM*	-5%	11µM*	-2%	1%	0%
O=C(Nc1ccc(N2CCN(C(=O)c3cccs3)CC2)c(Cl)c1)c1ccco1	-2%	1%	u	-2%	-1%[38.3 µM]	2%
CC1=Nc2ccccc2/C1=C(/C)c1c(C)[nH]c2ccccc12	x	x	x	-1%	0%	x
Cc1cccc(N2CCN(C(=O)c3cnn(-c4cccc(Cl)c4C)c3C3CCNCC3)CC2)c1C	x	x	x	1%	0%	-1%
COC(=O)C1=C(C)[C@H](O)[C@@H](C)[C@](C)(c2cc(OC)c(C)c(OC)c2COc2ccccc2)O1	2%	9%	20%	x	x	-1%
CCc1ccccc1N(CC)C(=O)c1c(C)oc2ncn(C)c(=O)c12	x	x	x	0%	-1%	0%
CC1CCCN(c2ccc(C(=O)Nc3ccc4c(c3)OCO4)cc2[N+](=O)[O-])C1 (stereo not drawn)	-1%	10%	u	1%	8%	0%
CCOC(=O)C1=C(O)/C(=C/c2cn(CC(=O)NCC3CCCO3)c3ccccc23)SC1=Nc1ccc(C)cc1 (stereo not drawn)	x	x	x	-1%	14µM*	x
CN(Cc1ccco1)c1ccnc(-c2cccc(C#N)c2)n1	u	u	11%	x	-1%	x
CC(C)c1ccc(S(=O)(=O)c2cn(CC(=O)Nc3ccc(F)cc3)c3ccccc3c2=O)cc1	x	x	x	-1%	2%	u
CC(C)(C)c1ccc(C(=O)NC(=S)Nc2sc3c(c2C#N)CCC3)cc1	-7%	u	1%	1%	0%	0%
O=C(CSCc1ccccc1)N1CCN(c2ccc(F)cc2)CC1	-12%	-11%	u	-1%	x	-1%
Cc1c(Cl)cccc1NC(=S)NC1CC1	u	-9%	10µM*	1%	-1%	0%
Cn1ncc(Cl)c1C(=O)Nc1cccc(Cl)c1	-11%	20µM*	-21%	2%	-3%	0%
O=C(Cn1cncn1)N1CCOc2ccc(CN3CCN(c4ccccc4)CC3)cc2C1	x	x	x	x	0%	x
O=C(c1cc(COc2ccc(F)cc2Cl)on1)N1CCC(c2ccncc2)CC1	7.1µM*	-11%	11µM*	1%	0%	3%
O=C(NC(NC(=S)Nc1ccccc1Cl)C(Cl)(Cl)Cl)c1cccc(Cl)c1 (stereo not drawn)	13µM*	10%	u	-1%	13%	-1%

Source: PubChem BioAssay (National Center for Advancing Translational Sciences (NCATS))
